Pf apPOL inh = Pf-apPOL DNA polymerase inhibition; Recombinant Pf-apPOL, molecular beacon fluorescence, 1.5 h; 210,000 tested, 0.25% active; AID 1794808; inhibition, % at 10 µM
mHTT-CaM PPI inh = disrupts binding of mutant huntingtin to calmodulin; P42858; AlphaScreen His-mHTT/GST-CaM binding, luminescence; inhibition, % at 15 µM; 190,000 tested, 3.6% active
Each line names hits and unclear results; the compound was inactive in the other large screens. Most compounds without a hit are left out; they make up all but 3.5% or so of the library. Cut-off read from the data, not from the text of the source: active = inhibition above about 50%; inactive = the rest.

Cc1c(Cl)c([N+](=O)[O-])nn1CCCC(=O)N(Cc1ccccc1)Cc1ccccc1	mHTT-CaM PPI inh 84
CC(C)N1CCN(C(=O)C2CC(=O)N(CCc3ccccc3)C2)CC1 (stereo unspecified)	none
CCOc1ccc(C(=O)N2CCC(N3CCN(C)C3=O)CC2)cc1	none
Cc1ccc(N2CCN(C(=O)c3ccnc(N4CCNC(c5ccccc5)C4)c3)CC2)cc1 (stereo unspecified)	none
CCCC(CCC)C(=O)Nc1cccc(C(=O)Nc2nccs2)c1	none
COc1ccc(-c2[nH]nc3c2C2(C(C#N)=C(N)O3)c3ccccc3-c3ccccc32)cc1	mHTT-CaM PPI inh 79.0
Cc1oc2ccc(OCc3ccccc3)cc2c1C(=O)O	none
CCC(=O)NC(c1ccc(Cl)cc1)c1ccc2cccnc2c1O (stereo unspecified)	mHTT-CaM PPI inh 100
COc1ccc(N2CCN(c3nccc(-n4nc(C)cc4C)n3)CC2)cc1	none
C=CCNC(=O)c1cc2c(=O)n3cccc(C)c3nc2n(CCC)c1=N	none
O=C1OC(c2cccc(I)c2)=N/C1=C\c1cccc(Cl)c1	none
Cc1ccc(-c2ccc(N3CCN(S(C)(=O)=O)CC3)nn2)cc1C	none
Cc1ccccc1CC(=O)NC1CCCN(c2cc(N(C)C)ncn2)C1 (stereo unspecified)	none
O=C(Cc1cccc(F)c1)N1CCCC(c2ccnc(Nc3ccccc3)n2)C1 (stereo unspecified)	mHTT-CaM PPI inh 90
CC1CCc2c(sc3nc4c5ccccc5c5nnnn5n4c(=O)c23)C1 (stereo unspecified)	none
Cc1nnc2ccc(-c3cccc(NC(=O)c4cc(Br)ccc4Cl)c3)nn12	mHTT-CaM PPI inh 57
O=C(NCc1cccnc1)c1cc2n(n1)CCCN(Cc1ccccc1)C2=O	none
CCC(=O)NCCc1csc(C2CCCN(C(=O)c3cccc(Cl)c3)C2)n1 (stereo unspecified)	none
O=C(c1cccs1)N1CCCC(c2ccnc(Nc3ccc(F)cc3)n2)C1 (stereo unspecified)	none
COc1ccc(NC(=O)c2cc3c(n2C)CCN(Cc2ccc(C)cc2)C3)cc1OC	mHTT-CaM PPI inh 50
CC(C)(C)c1ccc(C(=O)N2CCC3(C2)NC(=O)N(Cc2ccc(Cl)cc2)C3=O)cc1 (stereo unspecified)	none
Cc1ccccc1C(=O)NC1CCc2[nH]c3ccc(Br)cc3c2C1 (stereo unspecified)	mHTT-CaM PPI inh 99.5
C(=C\c1ccco1)/c1nc2ccccc2[nH]1	none
COc1cc(NC(=O)Cc2ccc(OC)c(OC)c2)c2ncccc2c1	none
CC(C)(C)c1ccccc1OCC(=O)Nc1ncc(S(=O)(=O)c2ccc([N+](=O)[O-])cc2)s1	none
COc1cccc(CC(=O)NNC(=O)NC(=O)c2ccccc2Cl)c1	Pf apPOL inh 54 (no result: mHTT-CaM PPI inh)
CN1C(=O)c2cccc(NC(=O)c3cc(=O)c4ccccc4o3)c2C1=O	none
Cc1cc(F)ccc1NCc1cc2c(cc1[N+](=O)[O-])OCO2	none
COc1cc(/C=C2/SC(=N)NC2=O)ccc1OCc1ccc(C)cc1	mHTT-CaM PPI inh 59.0
Oc1cccc2ccc(/C=C/c3ccc(F)cc3)nc12	none
CN1C(=O)C(C)(C)COc2cc(NC(=O)C34CC5CC(CC(C5)C3)C4)ccc21	none
Cc1cc(C)nc(-n2nc(C)c3c2NC(=O)CC3c2ccc3ccccc3c2)n1 (stereo unspecified)	mHTT-CaM PPI inh 70
COc1ccc([C@H]2C[C@H](O)[C@@H](n3cc(COC(=O)c4ccccc4)nn3)CN2Cc2cccs2)cc1	mHTT-CaM PPI inh 90
CCCCC(=O)NC(c1ccc(Cl)cc1)c1ccc2cccnc2c1O (stereo unspecified)	none
O=c1cc(-c2ccccc2[N+](=O)[O-])oc2ccccc12	none
CCc1onc(C)c1C1CCCN1C(=O)Nc1cccc(Cl)c1C (stereo unspecified)	none
COc1ccc(-c2[nH]n(-c3nc4ccccc4s3)c(=O)c2C=NCCN2CCOCC2)cc1	mHTT-CaM PPI inh 68
N#CC1=C(N)C(C#N)(C#N)C(c2cccs2)C2CC(c3ccccc3)CC=C12 (stereo unspecified)	mHTT-CaM PPI inh 96.0
COc1ccc([N+](=O)[O-])cc1C1NN=C(c2ccccc2)S1 (stereo unspecified)	none
Cc1ccc(C2CC(c3ccccc3)=NN2C(=O)CCC(=O)O)cc1 (stereo unspecified)	none
CC1=C(C#N)C(c2cccnc2)C2=C(CC(c3ccc(Cl)cc3)CC2=O)N1 (stereo unspecified)	none
COc1cccc(-c2nc(C3CCN(C(=O)c4cccc(C(F)(F)F)c4)CC3)no2)c1	none
O=C(CCc1ccccc1)Nc1ccc(C(=O)O)cc1NC(=O)CCc1ccccc1	none
CCCCc1nc2sc3c(Cl)ncnc3c2c2c1COC(C)(C)C2	none
NC(=O)C1CCN(CC(=O)NCc2ccco2)CC1	none
O=C(Nc1cccc(-c2ccc(N3CCCCC3)nn2)c1)c1ccccc1[N+](=O)[O-]	none
NC(=O)CSc1ccc(-c2ccccn2)nn1	mHTT-CaM PPI inh 100
CN(C)C=C(C#N)c1ccc(Oc2ccc(C(F)(F)F)cn2)cc1	none (no result: mHTT-CaM PPI inh)
Cc1ccc(C(=O)N2CCC3(CC2)NC(=O)c2cc(F)ccc2N3C)c(C)c1	mHTT-CaM PPI inh 56
O=C(CSc1nc2ccccc2[nH]1)NC1CC1	none
CCCn1c(=O)c(C(=O)NCc2ccccc2Cl)c(O)c2ccccc21	none
COc1ccccc1N1COc2cc(C)c(Cl)c(C)c2C1	mHTT-CaM PPI inh 100
OCCOCCNc1ncnc2c1c(-c1ccccc1)cn2-c1cccc(Cl)c1	mHTT-CaM PPI inh 54
Cc1cccc(C2=NN(c3ccccc3)[C@H](CO)[C@H]2c2ccc(Cl)cc2)c1	mHTT-CaM PPI inh 92
CC(=O)N1N=C(c2c(-c3ccccc3)c3cc(Cl)ccc3[nH]c2=O)CC1c1ccccc1F (stereo unspecified)	none
CCOC(=O)N1CCN(C(c2ccc(SC)cc2)c2c(O)cc(C)n(CC)c2=O)CC1 (stereo unspecified)	mHTT-CaM PPI inh 69.2
Cc1ccc(N2C(=O)C(C)SC23C(=O)Nc2ccccc23)cc1 (stereo unspecified)	none
CC1(C)CC2(CCO1)OC(=O)CC2C(=O)NCCc1ccccc1 (stereo unspecified)	none
COc1cc(C2Nc3ccccc3NC3=C2C(=O)CC(c2ccc(C)cc2)C3)cc(Cl)c1O (stereo unspecified)	mHTT-CaM PPI inh 62
Nc1cc(C2CCN(C(=O)Cc3cccc(F)c3)CC2)no1	none
COc1ccc(C(=O)NC(c2ccc(OC)c(OC)c2)c2cc(Cl)c3cccnc3c2O)cc1 (stereo unspecified)	mHTT-CaM PPI inh 72.0
COc1ccc(N2CCN(C(=O)c3ccc(Br)cc3)CC2)cc1	none
CCc1ccc(-c2nc3cc(NC(=O)COc4ccc(OC)cc4)ccc3o2)cc1	none
Cc1ccc(F)cc1S(=O)(=O)N1CCC2(C1)NCc1ccccc1NC2=NC(C)(C)C (stereo unspecified)	mHTT-CaM PPI inh 69.6
N#Cc1nc(COc2ccccc2Cl)oc1N1CCN(Cc2ccccc2)CC1	mHTT-CaM PPI inh 52
O=C(O)c1cccc(O)c1C(=O)O	none
Cn1nc(C(=O)NCc2ccc(F)cc2)c2c1CCN(C(=O)c1c(F)cccc1F)C2	none
CCOc1ccc(-c2c(C#N)c(N)nc(SCC(=O)c3ccc(O)c(O)c3)c2C#N)cc1	mHTT-CaM PPI inh 69.0
Cc1c(C(=O)N2CCN(c3ccc(F)cc3)CC2)sc2nc(-c3ccccc3)cn12	none
COc1cccc(CN2CCC(C(=O)NCc3ccc(C)cc3)CC2)c1	none
CC(=Cc1ccccc1)C=C1SC(=S)N(C(CCC(=O)O)C(=O)O)C1=O (stereo unspecified)	none
NCCOc1cc(C(=O)Nc2cc(OCCN)c3ccccc3n2)nc(C(=O)Nc2cc(OCCN)c3ccccc3n2)c1	none (no result: mHTT-CaM PPI inh)
CCOC(=O)c1cnc2nc(C)ccc2c1Nc1cccc(Cl)c1	mHTT-CaM PPI inh 63
Cc1ccc2c(c1)-c1c(ssc1=S)C(C)(C)N2C	mHTT-CaM PPI inh 93 (no result: Pf apPOL inh)
